Sampled rows, rich in hits. Any-hit rate of the full collection: about 14%.
LmPK inhibitor: blocks Leishmania mexicana pyruvate kinase activity; Q27686; purified LmPK, Kinase-Glo ATP luminescence, 1 h; Potency, µM (doses to about 57.5 µM), actives largely listed as inhibitors; actives 0.37% (n = 290,000); AID 1721
Target sequence (Q27686 whole entry, looked up): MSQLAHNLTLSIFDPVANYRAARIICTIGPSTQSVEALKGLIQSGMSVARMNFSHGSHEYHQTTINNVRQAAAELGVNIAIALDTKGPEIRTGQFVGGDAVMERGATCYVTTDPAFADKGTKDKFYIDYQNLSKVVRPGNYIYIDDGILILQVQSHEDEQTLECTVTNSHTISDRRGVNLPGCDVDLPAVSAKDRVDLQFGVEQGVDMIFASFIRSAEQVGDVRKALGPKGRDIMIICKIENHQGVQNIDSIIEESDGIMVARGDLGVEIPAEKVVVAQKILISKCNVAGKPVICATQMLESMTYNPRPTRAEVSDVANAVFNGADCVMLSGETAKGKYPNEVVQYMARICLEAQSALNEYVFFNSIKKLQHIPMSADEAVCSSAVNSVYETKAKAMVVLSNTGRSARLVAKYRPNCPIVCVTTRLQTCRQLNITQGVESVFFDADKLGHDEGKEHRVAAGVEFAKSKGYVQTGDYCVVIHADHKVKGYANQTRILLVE
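Screened at intermediate enzyme activity to detect both inhibitors and activators: LmPK at 0.1 nM, with a 0.5 nM enzyme column as activation reference. PEP 0.5 mM, ADP 0.1 mM; ATP detected by luminescence after 1 h.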
FBPA Giardia inh: inhibitors of Giardia lamblia fructose-1,6-bisphosphate aldolase. Potency, µM (series often up to 59.6 µM), usual class: inhibitors. A8B2U2. actives 0.71% (n = 290,000). purified Giardia FBPA. AID 2451; note: nearly all actives have a fitted effect of over 55% in size
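40 nM FBPA preincubated 10 min at RT with compound (up to 57.5 uM final), then substrate plus GAPDH/TPI/NAD/arsenate coupling and diaphorase/resazurin added. Fluorescence read after 20 min at RT, 525/598 nm.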
Shiga toxin inh: inhibitors of Shiga toxin in Vero cells; Vero cells, Shiga toxin protein synthesis inhibition reporter; actives 9.2% (n = 290,000); inhibition, % at 38.7 µM; in the data active = inhibition mostly above about 28%, no sharp cut-off; inactive = mostly below about 43%
Cycloheximide cs: affects cycloheximide protein synthesis inhibition readout, counter-screen | cell reporter, cycloheximide protein synthesis inhibition counterscreen | max response, % | actives 12% (n = 300,000); in the data active = max response mostly above about 13%, no sharp cut-off; inactive = mostly below about 14%; note: read at 38.3 µM for the half of the compounds with a filed dose
NS1 function inh: inhibitors of influenza NS1 protein function | actives 0.4% (n = 270,000) | AID 2326 | Potency, µM (top dose mostly 46.1 µM); calls by dose curve; note: actives are rising curves; nearly all actives have a fitted effect of over 50% in size
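OD600 was taken as the measure of yeast growth restored by compound in an NS1-expressing S. cerevisiae strain. Cells had been washed out of glucose medium and diluted 1:100 into galactose -URA medium, pH 6.0.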
Large screens that a line does not name were inactive. Unless noted, calls come from the whole dose curve; as a rule, active = well fitted curve in the direction sought with a large enough effect; inconclusive = small, poorly fitted or top-dose-only effect, or another doubt; inactive = no such curve, though single readings can be large; an effect the other way counts as inactive or inconclusive.

O=C(CSc1nnnn1-c1ccc(F)cc1)c1ccc(O)c(O)c1	FBPA Giardia inh inconclusive, Cycloheximide cs 38 (no result: NS1 function inh)
C/C(=N/NS(=O)(=O)c1ccc(Cl)cc1)c1cccc(NC(=O)c2ccncc2)c1	none
COc1cccc2oc3ccc(C#CC4(N)CCCCC4)cc3c(=O)c12	Shiga toxin inh 24, Cycloheximide cs 21
Cn1c2ccccc2c(=O)c2ccc(C#CC3(N)CCCCC3)cc21	Shiga toxin inh 85, Cycloheximide cs 45
CCCCNC(=O)c1cc(-c2ccc(OC)c(OC)c2)on1	Cycloheximide cs 14
Cc1cc(NC(=O)c2ccccc2)ncc1NC(=O)c1cccs1	LmPK inhibitor inconclusive, FBPA Giardia inh inconclusive, Shiga toxin inh 124, Cycloheximide cs 40
CC1CCCN(C/C=C/c2ccccc2[N+](=O)[O-])C1 (stereo not given)	none
CC(/C=N/Nc1nncc(=O)[nH]1)=C\c1ccccc1	none
CCN1/C(=C\C=C2\C(=O)N(C)C(=S)N2C)Sc2ccccc21	Shiga toxin inh 63, Cycloheximide cs 28 (no result: NS1 function inh)
COc1cccc2c1OC1(CCN(C(C)C)CC1)N1N=C(c3cccnc3)CC21 (stereo not given)	Shiga toxin inh 90, Cycloheximide cs 53
O=c1[nH]c(=S)[nH]c2c1CN(CCCN1CCOCC1)CN2	none (no result: LmPK inhibitor, FBPA Giardia inh, Shiga toxin inh, Cycloheximide cs)
C/C(=N\NC(=O)c1ccn(C)n1)c1cccc(NC(=O)c2ccncc2)c1	Shiga toxin inh 45, Cycloheximide cs 30
O=C(c1ccc(C#CC2(O)CCCCC2)cc1)N1CCOCC1	none
Cn1c2ccccc2c(=O)c2cc(C#CC3(O)CCCCC3)ccc21	Shiga toxin inh 56, Cycloheximide cs 27
Cc1ccc(Oc2coc3cc(O)ccc3c2=O)cc1	Cycloheximide cs 31
CC(C)(C)c1ccc(C(=O)Nc2nnc(C3=COCCO3)o2)cc1	none (no result: FBPA Giardia inh)
C/C(=N\NC(=O)c1ccc(Cl)cc1)c1cccnc1	Cycloheximide cs 29
COC(=O)[C@@]1(C)C[C@@H]1[C@@H](NC(=O)[C@@]1(C)C[C@@H]1[C@@H](NC(=O)[C@@]1(C)C[C@@H]1[C@@H](NC(=O)[C@@]1(C)C[C@@H]1[C@@H](NC(=O)OCc1ccccc1)c1ccccc1)c1ccccc1)c1ccccc1)c1ccccc1	none (no result: LmPK inhibitor, Shiga toxin inh, Cycloheximide cs, NS1 function inh)
COc1ccc(-c2noc(CN(C)Cc3ccccc3)n2)c(OC)c1OC	Cycloheximide cs 15
Cc1n[nH]c(=S)n1/N=C/c1ccc(OCc2ccc(Cl)cc2)cc1	none
Cc1cc(NC(=O)c2cccs2)ncc1NC(=O)c1cccc(F)c1	Shiga toxin inh 66, Cycloheximide cs 42
O=c1c(-c2cnn(-c3ccccc3)c2)coc2cc(O)ccc12	Shiga toxin inh 108, Cycloheximide cs 47
CC(C)c1ccc(/C=N/NC(=O)c2c(Cl)cnn2C)cc1	Shiga toxin inh active, Cycloheximide cs 46
Cc1ccc(CCN2CC(C(=O)NCCC(C)C)CC2=O)cc1 (stereo not given)	none
CCn1ncc(Br)c1C(=O)NC1CCCCCCC1	none (no result: FBPA Giardia inh)
Cc1ccc(C)c(N(C)C(=O)CCS(=O)(=O)c2cccc3nonc23)c1	none
Cc1ccccc1NC(=O)c1ccccc1NC(=O)c1cccs1	none
O=C(c1ccncc1)N1CCC2(CC1)CN(c1cccc(-c3ccccc3)c1)C2	none (no result: LmPK inhibitor, Shiga toxin inh, Cycloheximide cs, NS1 function inh)
CC(C)N1CCC2(CC1)Oc1ccc(Br)cc1C1CC(c3cccnc3)=NN12 (stereo not given)	Shiga toxin inh 61, Cycloheximide cs 26
C/C(=N/NC(=O)C(O)(c1ccccc1)c1ccccc1)c1ccc([N+](=O)[O-])o1	none (no result: NS1 function inh)
CN(C)NC(=S)NC1(C)CCS(=O)(=O)C1 (stereo not given)	none
Cc1cc(NC(=O)c2cccs2)ncc1NC(=O)C(C)C	Shiga toxin inh 39, Cycloheximide cs 38
Cc1nn(C)c(C(=O)N/N=C/c2ccc(Br)cc2)c1Cl	none
C/C(=N\NC(=O)c1ccc(Cl)cc1)c1cccc(NC(=O)c2cccnc2)c1	Shiga toxin inh 45, Cycloheximide cs 38
NCCc1cc(O)c(O)cc1O	FBPA Giardia inh 5.6µM (no result: LmPK inhibitor, NS1 function inh)
C[C@@H]1OC(OC2C(OC3CC[C@@]4(C)C5CC=C6C7CC(C)(C)CC[C@@]7(C(=O)O)CCC6(C)C5(C)CCC4[C@]3(C)CO)OCC(O)C2O)C(O)C(O)C1O (stereo not given in full)	none (no result: LmPK inhibitor, Shiga toxin inh, Cycloheximide cs, NS1 function inh)
CCN(CC)c1ccc(/C=C(\C#N)c2ccccn2)cc1	Cycloheximide cs 35
CCCC(=O)Nc1cc(C)c(NC(=O)c2cccs2)cn1	none (no result: NS1 function inh)
COc1ccc(-c2coc3cc(O)ccc3c2=O)c(O)c1O	FBPA Giardia inh 18µM (no result: LmPK inhibitor, Shiga toxin inh, Cycloheximide cs, NS1 function inh)
O=C(O)c1ccc(-c2ccc(/C=C3\NC(=O)N(Cc4ccc(Cl)cc4)C3=O)o2)cc1Cl	none
c1ccc2c(c1)nnn2-c1ncnc2sccc12	Shiga toxin inh 62, Cycloheximide cs 34 (no result: NS1 function inh)
c1ccc(Nc2ncnc3sccc23)cc1	none
CCOc1ccc(NS(=O)(=O)c2ccc(C(=O)N(C)Cc3cccc(OC)c3OC)cc2)cc1	none (no result: FBPA Giardia inh)
CCCNC(=O)c1cc(-c2ccc(OC)cc2)on1	Shiga toxin inh 70, Cycloheximide cs 51
COc1ccc(CN(Cc2nc3ccccc3c(=O)[nH]2)C(=O)c2ccco2)cc1	none
Cc1cc(OC(C)C(=O)NCc2cccnc2)c2c(C)cc(=O)oc2c1 (stereo not given)	none
COc1ccc(CC(=O)NC2CC(C)(C)NC(C)(C)C2)cc1OC	none
Cc1n[nH]c(=S)n1/N=C/c1ccc(OCc2ccc(Cl)cc2Cl)cc1	Shiga toxin inh 79, Cycloheximide cs 39
Cc1cc(C)c(COc2ccc(/C=N/n3c(C)n[nH]c3=S)cc2)c(C)c1	Shiga toxin inh 30
Cc1ccc(-c2nc(S(=O)(=O)c3ccccc3)c(SCC(=O)NCC3CCCO3)o2)cc1 (stereo not given)	none
COC(=O)C1=C(C(=O)OC)[C@@H]2N(C)c3ccccc3[C@@]23C[C@@H](C(=O)OC)N(S(=O)(=O)c2ccc(C)cc2)C3=N1	none (no result: Shiga toxin inh, Cycloheximide cs, NS1 function inh)
CN1CCN(C(=O)c2cnn3c(C(F)(F)F)cc(-c4cccs4)nc23)CC1	none
C/C(=N\NC(=O)c1c(Cl)cnn1C)c1cccc(NC(=O)c2ccc(C)cc2)c1	Shiga toxin inh 109, Cycloheximide cs 21 (no result: FBPA Giardia inh)
C/C(=N\NC(=O)c1c(Cl)cnn1C)c1cccnc1	Shiga toxin inh 56, Cycloheximide cs 39
CCCCOC(=O)Oc1ccc2c(=O)c(Oc3cccc(C)c3)coc2c1	Cycloheximide cs 35
COc1ccccc1CNS(=O)(=O)c1c(C(=O)N2CCCCC2)c(C)n(C)c1C	none
O=C(NNC1=NCCCCC1)Nc1cccc(Cl)c1	Cycloheximide cs 12 (no result: NS1 function inh)
Cc1cccc(C(=O)N2CCc3cc(-c4nc(NC(=O)CN5CCCC5)sc4C)ccc32)c1	none (no result: FBPA Giardia inh)
CCCCNC(=O)c1cc(-c2ccc(OC)cc2)on1	Shiga toxin inh 194, Cycloheximide cs 52
C/C(=N\NC(=O)c1c(Br)cnn1C)c1ccc(NC(=O)c2ccc(F)cc2)cc1	Shiga toxin inh 86, Cycloheximide cs 43
O=C(NNC1=NCCCCC1)Nc1ccc(Cl)cc1	Cycloheximide cs 23
Cc1cc(NC(=O)c2ccccc2F)ncc1NC(=O)c1cccs1	LmPK inhibitor inconclusive, Cycloheximide cs 21
